In PubChem BioAssay (EPA / NIEHS):
“And” between values parts separate entries of the source, which are not always exact repeats. Equal values may be shown once. Inconclusive results are not listed. Some compounds were tested as several samples or in several runs, with calls that do not always agree. The source made the active and inactive calls. Rule for the calls, unless noted: active = hit-call score of the fitted dose curve at least 0.9, where 1 is the maximum; inactive = score below 0.9.

How the values were obtained:
[1] = target: human RAR-related Orphan Receptor gamma (RORg), RORC (gene 6097) (UniProt P51449); assay: ATG_RORg_TRANS: Attagene TRANS-FACTORIAL HepG2 Assay for human RAR-related Orphan Receptor gamma (RORg) (AID 2283011; active = hit-call score of the fitted dose curve at least 0.9, where 1 is the maximum)
Outline: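 Transient MRTU transfection of HepG2 (TRANS format, exogenous NR-Gal4 chimera). 24 h dosing. Total RNA → oligo(dT) RT → PCR → 6-FAM labelling → HpaI cut → CE. Gain vs DMSO.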

[2] = target: Retinoic acid receptor RXR-alpha (Homo sapiens) (UniProt P19793); assay: ATG_RXRa_TRANS: Attagene TRANS-FACTORIAL HepG2 Assay for human Retinoid X Receptor alpha (RXRa) (AID 2283012; active = hit-call score of the fitted dose curve at least 0.9, where 1 is the maximum)
Outline: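 Measures exogenous chimeric NR-GAL4 activity in transfected HepG2 liver cells after 24 h of dosing. Induced reporter mRNA was detected by RT-PCR with capillary electrophoresis, and gain of signal was analysed against DMSO.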

[3] = target: human Retinoid X Receptor beta (RXRb), RXRB (gene 6257) (UniProt P28702); assay: ATG_RXRb_TRANS: Attagene TRANS-FACTORIAL HepG2 Assay for human Retinoid X Receptor beta (RXRb) (AID 2283013; active = hit-call score of the fitted dose curve at least 0.9, where 1 is the maximum)
Outline: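 Chimeric receptor-Gal4 activity was assessed in transiently transfected human HepG2 cells after 24 h exposure. Transcripts from GAL4-UAS reporters were quantified by fluorescent RT-PCR and capillary electrophoresis, with DMSO as negative control and baseline.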

[4] = target: human Thyroid Receptor alpha (THRa1), THRA (gene 7067) (UniProt P10827); assay: ATG_THRa1_TRANS: Attagene TRANS-FACTORIAL HepG2 Assay for human Thyroid Receptor alpha (THRa1) (AID 2283014; active = hit-call score of the fitted dose curve at least 0.9, where 1 is the maximum)
Outline: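 Transient HepG2 transfection, NR-Gal4 chimera driving GAL4-UAS reporters; 24 h compound exposure; total RNA, oligo(dT) RT, PCR, fluorescent primer extension, capillary electrophoresis. Upward direction vs DMSO control.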

[5] = read-out: E-selectin (Homo sapiens) (UniProt P16581); assay: BSK_3C_Eselectin: BioMAP Diversity Plus: 3C Assay for Eselectin Biomarker Activity (AID 2283015); conditions: primary human endothelial cells (HUVEC); actives raise or lower the signal
Outline: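 HUVEC, 3C stimulation; compound exposure 24 h; E-selectin by ELISA; gain- or loss-of-signal fitted bidirectionally vs DMSO baseline.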

[6] = read-out: Interleukin-1 alpha (IL1a), IL1A (gene 3552); assay: BSK_BE3C_IL1a: BioMAP Diversity Plus: BE3C Assay for Interleukin-1 alpha (IL1a) Biomarker Activity (AID 2283016); conditions: primary human bronchial epithelial cells; actives raise or lower the signal
Outline: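 Signal from IL-1a ELISA, taken 24 h after chemical dosing of human bronchial epithelial cells, is compared with DMSO as baseline using bidirectional curve fitting.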

[7] = read-out: Monocyte Chemoattractant Protein-1 (MCP1), CCL2 (gene 6347); assay: BSK_3C_MCP1: BioMAP Diversity Plus: 3C Assay for Monocyte Chemoattractant Protein-1 (MCP1) Biomarker Activity (AID 2283017); conditions: primary human endothelial cells (HUVEC); actives raise or lower the signal
Outline: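 HUVEC, 3C system; 24 h chemical exposure; MCP-1 by ELISA; bidirectional curve fit vs DMSO baseline.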

[8] = read-out: Monocyte Chemoattractant Protein-1 (MCP1), CCL2 (gene 6347); assay: BSK_4H_MCP1: BioMAP Diversity Plus: 4H Assay for Monocyte Chemoattractant Protein-1 (MCP1) Biomarker Activity (AID 2283018); conditions: primary human endothelial cells (HUVEC); actives raise or lower the signal
Outline: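 Endothelial cells from umbilical vein were treated with test chemical, then after 24 h MCP-1 levels were quantified by ELISA; endpoint values came from bidirectional fitting with DMSO as baseline of activity.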

[9] = read-out: Human Leukocyte Antigen - DR isotype (HLADR), HLA-DRA (gene 3122); assay: BSK_3C_HLADR: BioMAP Diversity Plus: 3C Assay for Human Leukocyte Antigen - DR isotype (HLADR) Biomarker Activity (AID 2283019); conditions: primary human endothelial cells (HUVEC); actives raise or lower the signal
Outline: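 HUVEC, 3C stimulation, 24 h post-dose; HLA-DR by ELISA; bidirectional curve fit vs DMSO baseline; gain or loss of signal scored.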

[10] = read-out: Interleukin-8 (IL8), CXCL8 (gene 3576); assay: BSK_3C_IL8: BioMAP Diversity Plus: 3C Assay for Interleukin-8 (IL8) Biomarker Activity (AID 2283020); conditions: primary human endothelial cells (HUVEC); actives raise or lower the signal
Outline: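 Endothelial primary cells of human umbilical vein origin are dosed with chemical; after 24 h the IL-8 biomarker is measured by ELISA, and concentration–response is fitted in both directions versus DMSO.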

[11] = read-out: Monokine induced gamma interferon (MIG), CXCL9 (gene 4283); assay: BSK_3C_MIG: BioMAP Diversity Plus: 3C Assay for Monokine induced gamma interferon (MIG) Biomarker Activity (AID 2283021); conditions: primary human endothelial cells (HUVEC); actives raise or lower the signal;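 for AC50: MIG protein level measured by immunoassay in the treated endothelial cultures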
Outline: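 Endothelial primary cells (human umbilical vein) are dosed with test chemical in the 3C system. MIG levels are measured by ELISA at 24 h and fitted in both directions relative to DMSO.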

[12] = target: human Vitamin D Receptor (VDR), VDR (gene 7421) (UniProt P11473); assay: ATG_VDR_TRANS: Attagene TRANS-FACTORIAL HepG2 Assay for human Vitamin D Receptor (VDR) (AID 2283022; active = hit-call score of the fitted dose curve at least 0.9, where 1 is the maximum)
Outline: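 RT-PCR/capillary electrophoresis read-out of reporter mRNA induction in transiently transfected HepG2; 24 h dosing; chimeric NR-Gal4 (TRANS format); gain-of-signal fit against DMSO baseline.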

[13] = BSK_3C_SRB: Viability Assessment in the BioMAP Diversity Plus: 3C Assay (AID 2283023); conditions: primary human endothelial cells (HUVEC);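 note: fitted both ways against DMSO so a hit may be signal rise or drop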
Outline: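 HUVEC, 24 h post-dose; 10% TCA fix, 0.1% SRB stain, A560 nm. Bidirectional curve fit vs DMSO negative control.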

[14] = read-out: Matrix Metallopeptidase 1 (MMP1), MMP1 (gene 4312); assay: BSK_BE3C_MMP1: BioMAP Diversity Plus: BE3C Assay for Matrix Metallopeptidase 1 (MMP1) Biomarker Activity (AID 2283024); conditions: primary human bronchial epithelial cells; actives raise or lower the signal
Outline: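 MMP1 signal, measured by ELISA after a 24 h chemical exposure of human primary bronchial epithelial cells, is analysed with bidirectional fitting using DMSO as negative control.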

[15] = BSK_3C_Vis: BioMAP Diversity Plus: 3C Assay for Morphology Visualization (AID 2283025); conditions: primary human endothelial cells (HUVEC);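 note: fitted both ways so gain or loss versus DMSO counts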
Outline: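 Morphology read by light microscopy serves as a background control for the multiplexed 3C assay in human umbilical vein endothelial cells, taken 24 h after dosing, with DMSO as the negative control and bidirectional curve fitting.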

[16] = read-out: Pselectin, SELP (gene 6403); assay: BSK_4H_Pselectin: BioMAP Diversity Plus: 4H Assay for Pselectin Biomarker Activity (AID 2283026); conditions: primary human endothelial cells (HUVEC); actives raise or lower the signal
Outline: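 Endothelial primary cells (human umbilical vein) are dosed, incubated 24 h, and assayed for surface P-selectin by ELISA; responses in either direction are fitted relative to the DMSO negative control.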

[17] = BSK_4H_SRB: Viability Assessment in the BioMAP Diversity Plus: 4H Assay (AID 2283027); conditions: primary human endothelial cells (HUVEC);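 note: cells exposed to compound for 24 h before staining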;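 for AC50: curves fitted both ways versus DMSO so AC50 may be loss or gain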
Outline: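 HUVEC, 24 h post-dose; 10% TCA fix, 0.1% SRB stain, A560 nm. Total protein = overt cytotoxicity, parallel to biomarker read. Bidirectional fit vs DMSO baseline.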

[18] = BSK_BE3C_SRB: Viability Assessment in the BioMAP Diversity Plus: BE3C Assay (AID 2283028); conditions: primary human bronchial epithelial cells;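 for AC50: fitted both ways so AC50 may mark signal gain or loss versus DMSO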
Outline: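 Primary human bronchial epithelium; chemical dosing, 24 h; 10% TCA fix, 0.1% SRB stain, A560; bidirectional fit vs DMSO baseline.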

[19] = read-out: Thrombomodulin, THBD (gene 7056); assay: BSK_3C_Thrombomodulin: BioMAP Diversity Plus: 3C Assay for Thrombomodulin Biomarker Activity (AID 2283029); conditions: primary human endothelial cells (HUVEC); actives raise or lower the signal
Outline: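 Endothelial cells from umbilical vein are dosed with test chemical and incubated 24 h. Thrombomodulin is then quantified by ELISA, with DMSO serving as negative control and activity baseline.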

[20] = read-out: Urokinase-type plasminogen activator receptor (uPAR), PLAUR (gene 5329); assay: BSK_4H_uPAR: BioMAP Diversity Plus: 4H Assay for Urokinase-type plasminogen activator receptor (uPAR) Biomarker Activity (AID 2283030); conditions: primary human endothelial cells (HUVEC); actives raise or lower the signal
Outline: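 HUVEC, 24 h post-dose; uPAR by ELISA; bidirectional fit vs DMSO baseline.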

Measured: AC50

Chain of Retinoic acid receptor RXR-alpha (Homo sapiens) (P19793 whole entry, looked up, the tested form may be a part): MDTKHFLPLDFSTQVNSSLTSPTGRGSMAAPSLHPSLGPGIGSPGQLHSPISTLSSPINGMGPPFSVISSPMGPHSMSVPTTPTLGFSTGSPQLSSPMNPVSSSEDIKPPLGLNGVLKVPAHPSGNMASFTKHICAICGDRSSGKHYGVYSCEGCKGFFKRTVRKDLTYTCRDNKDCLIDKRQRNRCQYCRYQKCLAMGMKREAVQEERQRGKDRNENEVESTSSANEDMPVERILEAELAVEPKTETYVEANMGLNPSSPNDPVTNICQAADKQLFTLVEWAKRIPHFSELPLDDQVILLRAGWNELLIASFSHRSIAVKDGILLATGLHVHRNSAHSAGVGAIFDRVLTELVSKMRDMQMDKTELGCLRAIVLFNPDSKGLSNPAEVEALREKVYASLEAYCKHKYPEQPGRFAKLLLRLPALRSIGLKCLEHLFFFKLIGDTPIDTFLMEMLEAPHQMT
Chain of human Vitamin D Receptor (VDR), VDR (gene 7421) (P11473 whole entry, looked up, the tested form may be a part): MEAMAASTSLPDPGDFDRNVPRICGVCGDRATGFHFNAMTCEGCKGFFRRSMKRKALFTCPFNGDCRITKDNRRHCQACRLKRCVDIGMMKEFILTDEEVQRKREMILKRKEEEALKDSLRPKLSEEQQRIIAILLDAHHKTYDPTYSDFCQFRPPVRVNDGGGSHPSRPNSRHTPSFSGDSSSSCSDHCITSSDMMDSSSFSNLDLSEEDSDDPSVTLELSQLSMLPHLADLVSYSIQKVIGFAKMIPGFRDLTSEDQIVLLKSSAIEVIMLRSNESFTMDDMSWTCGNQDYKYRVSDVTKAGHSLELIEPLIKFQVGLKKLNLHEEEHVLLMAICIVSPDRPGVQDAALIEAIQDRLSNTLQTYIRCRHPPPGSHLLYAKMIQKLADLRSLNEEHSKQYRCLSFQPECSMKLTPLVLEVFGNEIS
Chain of human Retinoid X Receptor beta (RXRb), RXRB (gene 6257) (P28702 whole entry, looked up, the tested form may be a part): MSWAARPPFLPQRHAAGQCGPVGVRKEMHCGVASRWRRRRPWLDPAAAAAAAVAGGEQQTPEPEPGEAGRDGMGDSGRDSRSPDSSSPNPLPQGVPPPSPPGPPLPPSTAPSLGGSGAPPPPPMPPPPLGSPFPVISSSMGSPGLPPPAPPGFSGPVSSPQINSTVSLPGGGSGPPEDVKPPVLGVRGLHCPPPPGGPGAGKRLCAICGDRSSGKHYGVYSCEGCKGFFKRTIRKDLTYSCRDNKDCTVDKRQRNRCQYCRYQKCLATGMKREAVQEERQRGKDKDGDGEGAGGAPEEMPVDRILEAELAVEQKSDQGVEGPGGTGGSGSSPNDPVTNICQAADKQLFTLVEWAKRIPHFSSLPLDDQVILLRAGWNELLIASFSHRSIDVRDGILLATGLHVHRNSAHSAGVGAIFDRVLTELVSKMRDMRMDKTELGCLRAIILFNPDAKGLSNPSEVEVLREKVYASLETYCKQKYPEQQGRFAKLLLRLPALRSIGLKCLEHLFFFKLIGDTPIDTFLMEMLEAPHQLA
Chain of human RAR-related Orphan Receptor gamma (RORg), RORC (gene 6097) (P51449 whole entry, looked up, the tested form may be a part): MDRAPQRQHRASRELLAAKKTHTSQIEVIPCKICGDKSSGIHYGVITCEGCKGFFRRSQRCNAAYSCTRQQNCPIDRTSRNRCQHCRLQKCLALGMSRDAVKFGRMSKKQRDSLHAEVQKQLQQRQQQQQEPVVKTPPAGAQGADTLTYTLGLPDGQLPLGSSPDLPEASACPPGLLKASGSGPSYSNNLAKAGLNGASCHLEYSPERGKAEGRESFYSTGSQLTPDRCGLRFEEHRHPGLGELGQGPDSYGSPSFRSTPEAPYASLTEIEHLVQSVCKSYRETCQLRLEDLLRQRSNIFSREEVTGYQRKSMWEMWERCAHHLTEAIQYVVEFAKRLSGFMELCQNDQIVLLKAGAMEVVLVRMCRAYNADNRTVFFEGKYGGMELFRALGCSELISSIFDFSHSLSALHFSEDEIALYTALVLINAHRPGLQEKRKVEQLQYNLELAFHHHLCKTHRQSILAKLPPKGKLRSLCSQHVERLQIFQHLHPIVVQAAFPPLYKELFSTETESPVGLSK
Chain of E-selectin (Homo sapiens) (P16581 whole entry, looked up): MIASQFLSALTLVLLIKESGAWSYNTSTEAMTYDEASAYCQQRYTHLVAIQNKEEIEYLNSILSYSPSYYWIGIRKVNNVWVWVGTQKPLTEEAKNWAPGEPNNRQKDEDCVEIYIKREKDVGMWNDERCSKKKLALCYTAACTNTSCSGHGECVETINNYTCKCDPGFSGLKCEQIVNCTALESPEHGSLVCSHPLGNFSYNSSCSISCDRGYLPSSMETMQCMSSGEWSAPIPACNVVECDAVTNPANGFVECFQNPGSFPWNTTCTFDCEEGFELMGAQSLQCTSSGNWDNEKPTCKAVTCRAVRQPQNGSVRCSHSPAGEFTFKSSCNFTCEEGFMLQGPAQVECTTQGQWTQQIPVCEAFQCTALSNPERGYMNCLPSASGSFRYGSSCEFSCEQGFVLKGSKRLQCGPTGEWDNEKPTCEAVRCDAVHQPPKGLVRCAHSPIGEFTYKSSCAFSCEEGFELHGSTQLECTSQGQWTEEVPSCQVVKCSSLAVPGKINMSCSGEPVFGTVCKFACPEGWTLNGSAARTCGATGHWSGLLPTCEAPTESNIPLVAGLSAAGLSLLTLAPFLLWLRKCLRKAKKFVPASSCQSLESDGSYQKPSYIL
Chain of human Thyroid Receptor alpha (THRa1), THRA (gene 7067) (P10827 whole entry, looked up, the tested form may be a part): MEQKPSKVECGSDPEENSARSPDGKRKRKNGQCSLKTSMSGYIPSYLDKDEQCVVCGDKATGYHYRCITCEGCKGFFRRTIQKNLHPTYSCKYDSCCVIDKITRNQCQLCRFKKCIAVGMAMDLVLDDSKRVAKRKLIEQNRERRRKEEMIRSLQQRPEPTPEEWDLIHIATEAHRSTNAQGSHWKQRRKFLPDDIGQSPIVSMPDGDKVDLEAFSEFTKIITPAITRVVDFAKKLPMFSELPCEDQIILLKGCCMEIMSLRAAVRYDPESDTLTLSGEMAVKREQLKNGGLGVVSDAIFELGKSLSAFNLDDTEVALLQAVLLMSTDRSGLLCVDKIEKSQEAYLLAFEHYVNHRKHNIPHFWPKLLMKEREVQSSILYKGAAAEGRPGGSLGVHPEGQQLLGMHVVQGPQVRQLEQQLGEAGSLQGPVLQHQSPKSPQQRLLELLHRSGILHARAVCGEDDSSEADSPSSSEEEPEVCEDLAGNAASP

CCOC(=O)C(Cl)Cc1cc(-n2nc(C)n(C(F)F)c2=O)c(F)cc1Cl (centres undefined)
active: [9] 9.55 µM
inactive: all other assays above

CCCC1COC(Cn2cncn2)(c2ccc(Cl)cc2Cl)O1 (centres undefined)
inactive: all assays above

C=CC1(C)OC(=O)N(c2cc(Cl)cc(Cl)c2)C1=O (centres undefined)
inactive: all assays above

OC(c1ccc(Cl)cc1)(c1cncnc1)c1ccccc1Cl (centres undefined)
active: [8] 16.6 µM | [9] 10.8 µM | [13] 26 µM | [15] 9.8 µM | [16] 23.9 µM | [20] 18.3 µM
inactive: all other assays above

COc1nc(C)nc(NC(=O)NS(=O)(=O)c2ccccc2Cl)n1
not listed: [4]
inactive: all other assays above

CCCCC(CC)COC(=O)c1ccccc1C(=O)OCC(CC)CCCC (centres undefined)
active: [8] 14 µM | [9] 15.5 µM | [13] 10.5 µM | [15] 39 µM | [16] 15.6 µM | [18] 11 µM
not listed: [12]
inactive: all other assays above

CCCCNC(=O)OCC#CI
active: [5] 31.6 µM and 31.8 µM | [6] 33.7 µM and 29.6 µM | [7] 24.9 µM and 19.2 µM | [8] 26 µM and 14.8 µM | [9] 8.66 µM and 11 µM | [10] 26.2 µM and 28.9 µM | [11] 32.3 µM and 34.4 µM | [13] 18.9 µM and 21.1 µM | [14] 32.9 µM | [15] 11.9 µM and 14.4 µM | [16] 12.8 µM and 16.1 µM | [17] 29 µM and 27.9 µM | [18] 21.5 µM and 26.9 µM | [20] 27.9 µM and 25.8 µM
inactive: [1] | [2] | [3] | [4] | [12] | [19]

CCOC(=O)CC(SP(=S)(OC)OC)C(=O)OCC (centres undefined)
active: [3] 63.4 µM | [9] 20 µM
inactive: [1] | [2] | [3] | [5] | [6] | [7] | [8] | [10] | [11] | [12] | [13] | [14] | [15] | [16] | [17] | [18] | [19] | [20]

CCOc1cc(Oc2ccc(C(F)(F)F)cc2Cl)ccc1[N+](=O)[O-]
active: [8] 11.5 µM | [9] 3.32 µM | [13] 14.1 µM | [14] 7.63 µM | [18] 6.77 µM | [19] 4.94 µM
not listed: [2] | [3] | [12]
inactive: all other assays above

CC(C)(C)c1ccc(CSc2cnn(C(C)(C)C)c(=O)c2Cl)cc1
inactive: [1] | [2] | [3] | [6] | [11] | [12] | [14] | [19] | [20]
active: [5] 3.97 µM | [7] 10.4 µM | [8] 0.221 µM | [9] 3.97 µM | [10] 7.27 µM | [13] 10.9 µM | [15] 15.2 µM | [16] 11.1 µM | [17] 16.5 µM | [18] 7.9 µM
